Reference: PubChem BioAssay
Calls of active or inactive are those of the source. Unless noted, how the calls were made is not given here.

Assays:
[1] = tested on: Wnt5a (protein binding on small-molecule microarray); assay: small molecules binding Wnt5a protein – biophysical, small-molecule microarray, 635/667 nm fluorescence, primary screen (AID 1142); details: 635 nm fluorescence, higher = more signal;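 further: fluorescence read at 667 nm with signal to noise per printed feature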
[2] = ATP-based viability of Huh7 replicon cells – cell-based, CellTiter-Glo luminescence, basal, 48 h, cytotoxicity control for HCV replication inhibitor project, primary screen (AID 1143); details: higher = more signal, called active from +8 up or from −8 down;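 further: Huh7 hepatoma cells carrying a hepatitis C replication reporter with no stimulus; test concentration not given here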
[3] = Pseudomonas biofilm growth suppression – PAO1 strain, BacTiter-Glo luminescence, LB-PBS, primary screen (AID 1144); details: P. aeruginosa PAO1 biofilm, 12 h, higher = more signal
[4] = basal CRE-LacZ reporter activity in PC12 – cell-based, unstimulated, primary screen (AID 1145); details: no forskolin, luminescence, 4.5 h, higher = more signal, called active from +8 up or from −8 down
[5] = forskolin-driven CRE-LacZ activity in PC12 – cell-based, CRE-LacZ reporter, forskolin-stimulated, primary screen (AID 1146); details: luminescence, 4.5 h, higher = more signal, called active from +8 up or from −8 down;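 further: PC12 cells with 6xCRE LacZ reporter stimulated by forskolin 10 µM; beta-galactosidase reporter signal reflecting CREB driven transcription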
[6] = target: Streptavidin (Streptomyces avidinii) (UniProt P22629); assay: compounds binding control protein streptavidin – biophysical, small-molecule microarray, 635/667 nm fluorescence, artefact control for SMM compound annotation, primary screen (AID 1147); details: higher = more signal;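 further: signal reflects streptavidin binding to arrayed compounds as a control protein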
Chain of Streptavidin (Streptomyces avidinii) (P22629 whole entry, looked up): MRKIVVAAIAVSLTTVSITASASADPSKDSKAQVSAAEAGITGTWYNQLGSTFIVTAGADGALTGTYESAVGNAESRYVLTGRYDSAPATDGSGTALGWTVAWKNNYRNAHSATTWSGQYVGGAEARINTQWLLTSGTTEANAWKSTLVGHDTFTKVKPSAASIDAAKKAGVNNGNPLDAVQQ

[7] = probe aInhba binding on compound microarray – biochemical, small-molecule microarray, 635/667 nm fluorescence, primary screen (AID 1148); details: higher = more signal;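 further: score merges 667nm spot fluorescence with signal-to-noise for antibody binding to printed compounds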
Torsin-1A (Homo sapiens) [8] = target: Torsin-1A (Homo sapiens) (UniProt O14656); assay: TOR1A wild-type binding on microarray – cell lysate, small-molecule microarray, lysate, 635/667 nm, primary screen (AID 1149); details: COS7 hTOR1A-WT lysate, 635 nm fluorescence, higher = more signal
Chain of Torsin-1A (Homo sapiens) (O14656 whole entry, looked up): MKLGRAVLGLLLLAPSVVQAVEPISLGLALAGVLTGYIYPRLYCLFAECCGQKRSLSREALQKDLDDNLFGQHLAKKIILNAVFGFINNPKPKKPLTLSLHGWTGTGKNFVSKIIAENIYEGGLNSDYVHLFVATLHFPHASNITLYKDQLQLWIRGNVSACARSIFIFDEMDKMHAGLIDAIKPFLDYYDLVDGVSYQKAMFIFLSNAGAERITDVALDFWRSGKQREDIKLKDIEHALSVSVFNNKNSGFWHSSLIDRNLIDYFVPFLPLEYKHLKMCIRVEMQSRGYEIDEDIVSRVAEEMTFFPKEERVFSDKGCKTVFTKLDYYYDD

Torsin-1A (Homo sapiens) [9] = target: Torsin-1A (Homo sapiens) (UniProt O14656); assay: torsin A mutant lysate binding on microarrays – cell lysate, small-molecule microarray, COS7 lysate, 635/667 nm fluorescence, primary screen (AID 1150); details: COS7 hTOR1A mutant lysate, 635 nm fluorescence, higher = more signal;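 further: score pools 667 nm emission and signal to noise measuring lysate protein binding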
[10] = tested on: Sonic hedgehog protein (Shh); assay: Sonic hedgehog microarray binding compounds – biochemical, small-molecule microarray, 635/667 nm fluorescence, primary screen (AID 1151); details: 635 nm fluorescence, higher = more signal;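 further: Shh protein binding to compounds spotted on small-molecule microarray slides; score combines spot fluorescence intensity with signal-to-noise across triplicate slides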

SMILES | composite z-score [1] | z-score [2] | z-score [3] | z-score [4] | z-score [5] | composite z-score [6] | composite z-score [7] | composite z-score (Torsin-1A (Homo sapiens) [8]) | composite z-score (Torsin-1A (Homo sapiens) [9]) | composite z-score [10]
CC1(C)OB(/C=C\CC(OC(=O)c2ccncc2)c2ccccc2)OC1(C)C (stereo not given) | 0.496 | -0.635 (inactive) | 0.135 (inactive) | 3.3 (inactive) | 0.174 (inactive) | -0.452 | -0.383 | 0.432 | -0.232 | -0.476
COc1c(C)cc(-c2cc3c(c(CCc4ccccc4)n2)[Si](C(C)C)(C(C)C)O[C@H]3c2ccccc2)cc1C | -0.169 | -2.84 (inactive) | -0.0716 (inactive) | -0.272 (inactive) | 0.412 (inactive) | -0.0663 | -0.128 | -1.11 | -0.554 | -0.11
[N-]=[N+]=NCc1ccccc1[C@H]1OC(c2ccc(OCCCO)cc2)=N[C@@]1(CCS(=O)(=O)c1ccccc1)C(=O)NCCN1CCOCC1 | 0.806 | -0.712 (inactive) | -0.561 (inactive) | 0.115 (inactive) | -0.871 (inactive) | 0.38 | 0.54 | 0.234 | 0.183 | -0.597
COc1cccc(C)c1NC(=O)O[C@H]1[C@H](OC(=O)Nc2ccccc2)[C@@H](OC(=O)Nc2ccccc2)[C@@H](OC)O[C@@H]1CO | 0.486 | -4.16 (inactive) | -1.16 (inactive) | 1.61 (inactive) | -2.37 (inactive) | 0.163 | 0.0227 | 2.57 | 0.958 | 0.958
C=CCNC(=O)[C@H]1[C@@H]2C(=O)O[C@@H](c3ccccc3)[C@@H](c3ccccc3)N2[C@@H](c2ccc(O)cc2)[C@]12C(=O)Nc1ccc(C#CCC(C(=O)OC)C(=O)OC)cc12 | -0.223 | 0.15 (inactive) | 0.278 (inactive) | -0.471 (inactive) | 0.0988 (inactive) | -0.419 | -0.0762 | 0.685 | 0.449 | 0.414
C#CCN(C(=O)OC(C)(C)C)[C@H](CO)c1ccccc1 | -0.1 | -1.66 (inactive) | -0.141 (inactive) | 0.0329 (inactive) | -0.653 (inactive) | -0.314 | -0.128 | 0.435 | 0.411 | 0.0466
C=C(CCCC)C(=O)CC[C@@H](OC(C)=O)c1ccc(OCCO)cc1 | 0.791 | -0.742 (inactive) | -1.12 (inactive) | 0.653 (inactive) | -0.101 (inactive) | -0.871 | 0.0154 | 1.34 | 0.084 | 1.52
Cc1ccc(S[C@]2(C(=O)NC3CC3)CC(=O)N(C3Cc4ccccc4C3)[C@@H]2c2ccc(CO)cc2I)cc1 | -0.547 | -2.23 (inactive) | 0.714 (inactive) | 0.919 (inactive) | 2.86 (inactive) | -0.441 | 0.0051 | 0.909 | 0.701 | 0.209
COCCOC(=O)N1C(=O)[C@@]2(c3cc(C#CCNC(N)=O)ccc31)[C@H](C(=O)N1CCN(c3ncccn3)CC1)[C@H]1C(=O)O[C@H](c3ccccc3)[C@H](c3ccccc3)N1[C@@H]2c1ccc(O)cc1 | -0.546 | -0.375 (inactive) | -1.09 (inactive) | 0.484 (inactive) | -0.26 (inactive) | -1.21 | -0.4 | -0.827 | -0.859 | -0.448
CCCCC(=C=CC[C@@H](O)c1ccc(OCCO)cc1)CCO | -0.032 | -1.75 (inactive) | 0.234 (inactive) | 7.73 (inactive) | -0.882 (inactive) | -0.217 | 0.0342 | 0.112 | 0.654 | 0.98
